# Source: PubChem (Broad Institute)
# An excerpt weighted towards active compounds, which were near 4.1% of everything screened.
# ALR inh: blocks human ALR sulfhydryl oxidase activity. P55789. purified ALR, DTT oxidation, H2O2 HRP-luminol luminescence. inhibition, % (concentration not given with the values). actives 3.8% (n = 290,000);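 active means mean replicate inhibition above about 79%, with every replicate also reaching it, limit read from the data; inconclusive means only one of the two criteria met; inactive means mean below limit and not every replicate reaching it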
# Casp6 inh: inhibitors of human caspase-6; inhibition, % at 12.5 µM; P55212; purified caspase-6, Z-VEID-R110 cleavage fluorescence; actives 0.53% (n = 350,000);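 active means mean inhibition across replicates at least about 35%, with every replicate also reaching that limit, limit read from the data; inconclusive means only one of the two criteria met; inactive means neither criterion met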;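 further: 0% = median of neutral control wells and 100% = no fluorescence left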
# CFTR F508del cor: CFTR F508del correction in bronchial cells | CFBE cells, YFP halide quenching; stimulated with forskolin plus potentiator P3; % fluorescence drop versus neutral controls | activity (quench increase), % at 7.58 µM | actives 0.36% (n = 350,000);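 active means mean added fluorescence quench of at least 8% versus neutral control, with both replicates also reaching 8%; inconclusive means only one of the mean or replicate conditions met; inactive means mean below 8% and not both replicates reaching 8%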;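 further: cells transiently co-express mutant CFTR-F508del with the halide-sensitive YFP; corrector assay measuring rescue of mutant channel to the surface after 24 h compound exposure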
# NSD2 inh: blocks human histone methyltransferase NSD2; O96028; NSD2 peptide methylation, AlphaScreen, 120 min; inhibition, % at 12.5 µM; actives 0.54% (n = 310,000); AID 743445; in the data active means inhibition above about 50%
# PglD DTNB: PglD (C. jejuni) enzyme inhibition; AID 602405; purified PglD enzyme, DTNB colorimetric CoA detection; actives 0.098% (n = 360,000); inhibition, % at 12.5 µM; in the data active means inhibition above about 16%, passing the limit was not always enough; inconclusive means no clear call, values can overlap the other calls
# Env fusion inh: HIV envelope-mediated fusion inhibition. HeLa-JRFL Env/CEM21 cell fusion, luciferase. inhibition, % at 12.3 µM. actives 1.1% (n = 360,000). AID 651610;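 active means mean replicate inhibition score of at least 50 and every replicate individually at or above 50; inconclusive means only one of the two criteria met; inactive means mean below 50 and not all replicates reaching 50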;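 further: 0% = plate neutral controls and 100% = maraviroc near 300 nM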
# * marks the source's active call; other numbers are inactive results; ? = inconclusive; . = no result given; [ ] = another dose, or the depositor's remark.
SMILES,ALR inh,Casp6 inh,CFTR F508del cor,NSD2 inh,PglD DTNB,Env fusion inh
COC(=O)CSc1nc2c(c(-c3ccc(C)o3)c1C#N)CCCC2,-6,.,.,0,-1,19
COCCCNC(=O)CN1C(=O)COc2ccc(S(=O)(=O)N3CCCCCC3)cc21,-16,1,-2,-3,3,3
CCN(CC)S(=O)(=O)c1ccc(NC(=O)COC(=O)c2ccc(NC(=O)CC#N)cc2)cc1,99*,1,0,-3,.,-5
COc1ccc2c3c(n(C)c2c1)[C@H](CO)N(Cc1ccc2c(c1)OCO2)CC31CCN(C(=O)c2ccc3c(c2)OCO3)CC1,.,.,-2,.,.,.
COc1ccc(-c2ccc(CO)o2)cc1N,99*,-1,1,3,.,-5
C[C@H](CO)N1C[C@H](C)[C@H](CN(C)CC2CCCC2)Oc2ncc(C#Cc3ccccn3)cc2C1=O,.,.,2,.,.,.
Cc1ccc(OCC(=O)c2c(O)c3ccccc3oc2=O)cc1C,29,.,.,-1,-3,.
C[C@@H]1CN([C@@H](C)CO)C(=O)c2cc(NC(=O)c3ccccc3)ccc2O[C@@H](C)CCCCO[C@@H]1CN(C)S(=O)(=O)c1cccs1,.,.,0,.,6,15[16.7 µM]
COc1ccc(-c2cnc3c(NC=O)cc(-c4ccccc4)cn23)cc1OC,.,0,13*,2,-3,42
COc1ccc2[nH]cc(CCNC(=O)C3CC(=O)N(c4ccc(Cl)cc4)C3)c2c1 (configuration not stated),1,3,2,0,-9,-1
CCCC(=O)N1CC2(C1)CN(C(=O)C1CC1)[C@H](CO)c1[nH]c3cc(OC)ccc3c12,.,-2,1,.,.,.
CCCNC(=O)C[C@H]1C[C@@H]2c3cc(N(C)C)ccc3O[C@@H]2[C@H](CO)O1,.,1,-1,.,-1,.
O=C([C@H]1[C@H](CO)[C@H]2Cn3c(ccc(-c4ccccc4)c3=O)[C@@H]1N2)N1CCCCC1,.,-1,.,.,-2,8[16.7 µM]
c1ccc2c(c1)[nH]c1c(N3CCC4(CC3)OCCO4)ncnc12,-4,.,.,3,-4,.
COc1ccc(-c2csc(=Nc3ccccc3)n2CC(O)c2ccc([N+](=O)[O-])cc2)cc1 (configuration not stated),.,.,.,2,.,.
O=C1OCC(CO)(CO)N=C1NNc1ccccc1[N+](=O)[O-],99*,2,2,6,2,2
CN1/C(=C/C(=O)c2nc(S(C)(=O)=O)ncc2Cl)C(C)(C)c2ccccc21,98*,.,.,.,.,.
Cc1c(C#N)c(N)nc2c3c(sc12)NC(=O)CC3c1ccccc1 (configuration not stated),-13,.,1,65*,1,15
O=C1CSC(c2cccc([N+](=O)[O-])c2)N1c1ccccc1 (configuration not stated),98*,-2,0,1,-1,13
O=C(C[C@H]1CC[C@@H]2[C@H](COC[C@@H](O)CN2C(=O)Nc2ccc(Cl)c(Cl)c2)O1)NCc1ccc(Cl)cc1,.,2,-1,.,2,.
COc1ccc(S(=O)(=O)N[C@H]2CC[C@@H](CCn3cc(C(C)C)nn3)O[C@H]2CO)cc1,.,0,0,.,21,18[16.7 µM]
CO[C@@H]1CN(C)C(=O)c2cc(NC(C)=O)ccc2OC[C@H](C)N(C(=O)c2ccccc2F)C[C@H]1C,.,.,-1,.,-3,.
Nc1c(C(=O)NCC2CCCO2)sc2nc3c(c(-c4ccco4)c12)CC/C3=C\c1ccco1 (configuration not stated),.,42*,.,12,-1,22
Cc1ccc(S(=O)(=O)N(C)C[C@@H]2Oc3ccc(NC(=O)Nc4c(C)noc4C)cc3CC(=O)N([C@@H](C)CO)C[C@H]2C)cc1,.,.,-3,.,3,6[16.7 µM]
NC(N)=NC(=O)c1nc(Cl)c(N2CCCCCC2)nc1N,-16,-1,2,.,-1,62*
SMILES,ALR inh,Casp6 inh,CFTR F508del cor,NSD2 inh,PglD DTNB,Env fusion inh
CC1OC(Nc2ccc(N=Nc3ccccc3)cc2)C(O)C(O)C1O (configuration not stated),-3,2,.,.,-7,-37
CNC(=O)CC1C(=O)N(c2ccc(F)cc2)C(=S)N1NC(=O)c1ccc(Cl)cc1 (configuration not stated),23,2,8.0*,-2,-4,-32
O=C(c1cccc2ccccc12)N1CCN=C1SCc1ccc([N+](=O)[O-])cc1,98*,-3,.,-1,-2,36
Cc1ccc(C)c(-c2nc3cc(N)ccc3o2)c1,99*,.,.,-3,.,.
COc1ccc(CN(C)C[C@H]2Oc3c(NC(=O)NC(C)C)cccc3C(=O)N([C@@H](C)CO)C[C@H]2C)cc1,.,1,4,.,16*,.
Cc1cc(=O)[nH]c(SCC(=O)Nc2ccc(C)c(S(=O)(=O)N3CCCCC3)c2)n1,71,1,1,-4,-1,-2
CCOC(=O)C1=C(C)N=c2s/c(=C\c3ccc(OCC(=O)O)cc3)c(=O)n2C1c1ccccc1OC (configuration not stated),-3,7,0,2,-5,-6
O=C1NC(=O)C2C1C(c1cccs1)NN2Cc1ccccc1 (configuration not stated),98*,2,1,.,-2,-9
O=C(C[C@H]1CC[C@@H](NC(=O)c2ccccc2)[C@@H](CO)O1)NCCc1ccncc1,.,1,2,.,-2,-4[16.7 µM]
O=C(N[C@H]1CC[C@H](CCNS(=O)(=O)c2cccc(Cl)c2)O[C@@H]1CO)c1ccncc1,.,-3,1,.,0,4[16.7 µM]
Cc1ccc(S(=O)(=O)N2C[C@H]3[C@H]4C(=O)N(C5CCCCC5)C(=O)[C@H]4CC(=O)[C@H]3[C@@H]2c2ccccc2Cl)cc1,.,-1,0,.,-6,59*
Cc1ccc(S(=O)(=O)N(C)C[C@@H]2Oc3ccc(NS(=O)(=O)c4cn(C)cn4)cc3CC(=O)N([C@H](C)CO)C[C@@H]2C)cc1,.,.,-1,.,.,-13[16.7 µM]
C[C@@H]1CN([C@H](C)CO)C(=O)c2cc(NS(=O)(=O)c3ccc(Cl)cc3)ccc2O[C@@H](C)CCCCO[C@H]1CN(C)C(=O)Nc1ccc(C(F)(F)F)cc1,.,4,-4,.,2,55*[16.7 µM]
Cn1cc(C(CC(=O)O)C(=O)O)c2ccccc21 (configuration not stated),-4,43*,0,17,0,.
CCCNC(=O)N(C)C[C@@H]1Oc2ncc(C#Cc3ccncc3)cc2C(=O)N([C@@H](C)CO)C[C@H]1C,.,1,0,.,-1,4[16.7 µM]
Cc1noc(C)c1NC(=O)Nc1cccc2c1O[C@H](CN(C)C(=O)Nc1ccc(C(F)(F)F)cc1)[C@H](C)CN([C@@H](C)CO)C2=O,.,.,-3,.,2,-30[16.7 µM]
C#Cc1ccc([C@@H]2C=C(C(=O)N3CCCCCCC3)O[C@H](OCCCCO)C2)cc1,.,3,1,.,.,14[16.7 µM]
O=C(CSc1cn(CC(=O)N2CCOCC2)c2ccccc12)N1CCOCC1,-1,-5,0,1,6,-9
C=C1C(=O)O[C@@H]2[C@H]1[C@@H](OC(=O)/C(C)=C/C)C/C(C)=C\C(=O)/C=C(\C)[C@@H]2O,52,3,9.7*,.,-1,-141
CCCN(CCC)c1nc(-c2ccccn2)nc2ccccc12,4,-5,5,24,-9,71*
